Source: PubChem BioAssay
CF NFkB inh: inhibitors of PAF-induced NF-kB signaling, primary screen, cell-based, GFP fluorescence, uHTS | KKLEB NF-kB-GFP reporter, GFP fluorescence overnight | inhibition, % at 5 µM | 360,000 compounds, 0.86% hits;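 active = at least 50% inhibition at 5 µM, scaled per plate between neutral and stimulator controls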;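 also: PAF is a Pseudomonas aeruginosa culture filtrate used as stimulus; plate controls were PAF-stimulated DMSO wells for no effect and unstimulated DMSO wells for full effect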
MITF TRPM1 inh: inhibitors of MITF-dependent TRPM1 promoter reporter, primary screen, cell-based, SK-MEL-5, single point, luciferase; SK-MEL-5 TRPM1 promoter luciferase, 24 h; inhibition, % at 12.5 µM; 330,000 compounds, 0.83% hits; AID 488899, 2010;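 active = mean inhibition across replicates of 60% or more, whatever share of single replicates reaches that level; inconclusive = some that reach 60%, reason not given; inactive = mean inhibition across replicates below 60%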
HIF-2a block: HIF-2a reporter inhibitors, primary screen, luminescence, 786-0 RCC cells | 786-0 RCC cells HIF-2a reporter, luciferase luminescence, overnight | 360,000 compounds, 0.72% hits | inhibition, % at 18.8 µM;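 active = inhibition of the luminescence signal of 40% or more relative to plate controls, in a single-dose primary screen at 18.75 µM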
KKLEB cytotox: cytotoxicity in KKLEB CF airway cells, primary screen, cytotoxicity control for CF NF-kB inhibitor project, cell-based, uHTS, fluorescence assay plates; activity change (cytotoxicity), % at 5 µM; KKLEB CF airway cells viability, ATPlite luminescence, overnight; hits give low values; cells stimulated with P. aeruginosa culture filtrate; AID 602141, 2011; 360,000 compounds, 0.36% hits;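 active = corrected activity change at or below -50% at 5 µM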
Peg3 prom inh-1: Peg3 promoter-driven luciferase inhibitors, primary screen, cell-based, HeLa, luciferase luminescence; inhibition, % at 20 µM; 360,000 compounds, 1.7% hits; AID 588405, 2011; HeLa PEG-Prom luciferase reporter, overnight;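 active = inhibition of at least 50% at 20 µM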
Shn3 inh set2: reduction of Shn3 3'UTR firefly luciferase signal, primary screen, Schnurri-3 inhibitor project, cell-based, Clone20 osteoblasts, set 2. Clone20 osteoblast Shn3 3'UTR firefly luciferase, 24 h. inhibition, % at 12.5 µM. 360,000 compounds, 0.52% hits. AID 588674, 2011;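 active = mean inhibition of at least 75% with every replicate also reaching 75%; inconclusive = mean inhibition at least 75% but some replicate below; inactive = mean inhibition below 75%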;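 also: 0% = median of neutral control wells and 100% = pilot-screen positive control compound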
Peg3 prom inh-2: Peg3 promoter reporter inhibitors, retest, confirmation, cell-based, HeLa, luciferase reporter, single concentration | shares compounds with Peg3 prom inh-1 | HeLa PEG-Prom luciferase reporter, luminescence, overnight | inhibition, % at 20 µM | 1,300 compounds, 84% hits | AID 602417, 2012;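 active = at 20 µM dose, 40% or more inhibition averaged across four replicates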
Starred values were filed as active, the others as inactive; ? = inconclusive; . = not tested or not shown; ! = not confirmed by another sample. Only some compounds are listed: those with a hit (about 2.7% of all), similar ones and a draw of the others.

SMILES | CF NFkB inh | MITF TRPM1 inh | HIF-2a block | KKLEB cytotox | Peg3 prom inh-1 | Shn3 inh set2 | Peg3 prom inh-2
Cc1ccc(C(=O)Nc2cnc3ccccc3c2)cc1 | -5.3 | 84.4* | 83.9* | -20.4 | 99.0* | 86.4* | 94.1*
O=C(O)CN1C(=O)/C(=C\c2ccccc2OCc2ccc(Cl)cc2Cl)SC1=S | -19.7 | 2.7 | 65.7* | 10.9 | 55.3* | 36.1 | 65.1*
COc1ccc(C[C@H]2CN3C(=NC[C@@H]3Cc3ccc(O)cc3)N2C[C@H](C)NC(=O)CCC2CCCCC2)cc1 | 9.2 | -4.3 | -11.0 | -10.6 | 63.1* | 6.2 | 28.9
C=CCOc1ccc(C(=O)/C=C2/C(=O)Nc3ccccc32)cc1 | 10.6 | 1.2 | 5.4 | -15.8 | 24.7 | -13.7 | .
COc1cccc(-c2cccc(-c3nc(C(=O)Nc4ccc(-c5ccccc5)cc4)cc4c3[C@H](CCO)N(S(=O)C(C)(C)C)C4)c2)c1 (some centres undefined) | -20.4 | . | 0.5 | -4.2 | 78.0* | 30.3 | 37.0
Cc1c(Cl)cccc1NC(=O)CCN1CCN(C)CC1 | -3.1 | -1.2 | 21.3 | -1.3 | 3.9 | -0.2 | .
COc1cc(NC(=O)c2cccc(C)c2)ccc1NC(=O)c1cc2ccccc2o1 | 43.1 | 41.6 | 12.1 | -33.6 | 59.5* | 15.9 | 50.2*
COc1cccc(C(=O)O/N=C(\N)c2ccccn2)c1 | -11.6 | 84.4* | -66.4 | -2.7 | 86.7* | 39.4 | 69.1*
COc1ccc([C@@H](OC)[C@@]2(Cc3ccc(O)cc3)N=C(N)N(C)C2=O)cc1 | 5.1 | 6.4 | -12.9 | -4.4 | -10.0 | 4.4 | .
CN(C)CCCN(C(=O)c1ccc(C(=O)c2ccccc2)cc1)c1nc2cc3c(cc2s1)OCO3 | 10.8 | 18.7 | -3.8 | -7.4 | 85.9* | 34.1 | 90.2*
CCCc1c(C(=O)N/N=C(\C)c2ccccc2O)nnn1-c1nonc1N | -15.4 | . | 13.0 | -7.1 | 36.6 | 47.5 | .
CCN(CC)CCOc1ccc(/C(=C(/Cl)c2ccccc2)c2ccccc2)cc1 | 39.3 | 11.2 | -6.7 | 3.1 | 102.2*! | 8.8 | 95.9*
CCOc1cccc2sc(N(CCCN(C)C)C(=O)c3ccc(S(=O)(=O)N(C)Cc4ccccc4)cc3)nc12 | 26.3 | 94.5* | 3.4 | -26.0 | 98.2* | 50.3 | 94.7*
Cc1cc(C)c2sc(N(CCCN(C)C)C(=O)c3ccc(S(=O)(=O)N(C)Cc4ccccc4)cc3)nc2c1 | 7.9 | 56.7 | 15.4 | -10.6 | 97.1* | 5.1 | 98.3*
O=C(NN=Cc1c(F)c(F)c(F)c(F)c1F)c1ccc(NS(=O)(=O)c2cccs2)cc1 | 35.2 | -3.1 | 11.8 | -20.9 | 57.0* | 16.4 | 37.1
FC(F)Oc1ccc(C2=Nn3c(nnc3-c3ccccc3Cl)SC2)cc1OCC1CC1 | 18.1 | -15.6 | 5.3 | -17.0 | 13.6 | -11.1 | .
COc1cc2nc(N(CCCN(C)C)C(=O)c3ccc(C(=O)c4ccccc4)cc3)sc2cc1OC | 6.0 | 2.6 | 3.9 | -8.8 | -25.1 | -5.5 | .
CC(=O)c1ccc(S(=O)(=O)N2CCN(C(=O)CN3C(=O)NC4(CCCC4)C3=O)CC2)cc1 | 5.0 | -3.8 | 4.2 | 0.7 | 2.8 | -7.5 | .
COc1ccc(-c2sc3ccccc3c2-c2ccc(OCCN3CCCCC3)cc2)cc1 | 30.3 | -18.1 | 6.3 | -14.4 | 95.9* | -11.9 | 79.2*
O=C1c2ccccc2C(=O)N1Nc1ccccc1 | -2.6 | 1.0 | 16.1 | 2.9 | 2.6 | 2.2 | .
Oc1c(C=C2N=c3ccccc3=N2)sc(=S)n1-c1ccccc1 | -24.7 | -13.8 | -14.4 | 11.4 | 1.3 | 23.6 | .
CCN1/C(=C\C(=S)Nc2ccccc2)Sc2ccccc21 | 11.9 | -11.9 | -196.4 | -9.8 | -303.4 | 38.3 | .
